In the library only some 19% were active in any assay of this set; here they are far more common.
KB-3-1 cytotox – qHTS assay for MDR1-selective chemotherapeutics: Primary screen using the parental adenocarcinoma cell KB-3-1; KB-3-1 viability, CellTiter-Glo ATP luminescence, 72 h; Potency, µM (highest dose often 46.1 µM), usual class: cytotoxic; 400,000 compounds, 1.4% hits; AID 1347075, 2019; note: nearly all actives have a fitted effect of over 60% in size
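Luminescent ATP read-out (CellTiter-Glo) measures survival of drug-naive KB-3-1 cells after 72 h compound exposure at 37 °C. Titration series was screened from lowest to highest concentration, with DMSO vehicle plates as background controls.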
DT40 TDP1 no CPT – qHTS for Inhibitors of human tyrosyl-DNA phosphodiesterase 1 (TDP1): qHTS in cells in absence of CPT. DT40 Tdp1-/- hTDP1 cells, no CPT, ATP luminescence, 48 h. Potency, µM (series often up to 46.2 µM), most hits filed as inhibitors. 420,000 compounds, 15% hits. AID 686978, 2013; note: nearly all actives have a fitted effect of over 55% in size
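DT40 Tdp1-/-;hTDP1 cells, no CPT (DMSO vehicle only), 400 cells/well; compounds pin-transferred; ≥48 hr, 37 °C; CellTiter-Glo 30 min RT dark, luminescence read.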
TDP1 cell CPT – qHTS for Inhibitors of human tyrosyl-DNA phosphodiesterase 1 (TDP1): qHTS in cells in presence of CPT. chicken DT40 Tdp1-/-;hTDP1 cells + 20 nM CPT, ATP luminescence, 48 h. Potency, µM (series often up to 46.2 µM), usual class: inhibitors. 420,000 compounds, 12% hits; note: nearly all actives have a fitted effect of over 55% in size
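Cell growth measured by CellTiter-Glo luminescence after a minimum 48 h, 37 C compound exposure with 20 nM CPT in Tdp1-knockout DT40 cells stably expressing hTDP1, seeded 400/well; qHTS titration format.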
HT1080 IDH1KD tx – qHTS for induction of synthetic lethality in tumor cells producing 2HG: qHTS for the HT-1080-IDH1KD cell line; AID 686971, 2013; 360,000 compounds, 2% hits; Potency, µM (highest dose often 46.1 µM), usual class: cytotoxic; HT-1080 IDH1 knockdown viability, ATP luminescence, 48 h
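Using the IDH1-knockdown HT-1080 line run in the same batch and compound series as the NT line, viability after 48 h at 37 °C was determined by CellTiter-Glo luminescence and expressed as % activity.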
HT1080-NT tox – qHTS for induction of synthetic lethality in tumor cells producing 2HG: qHTS for the HT-1080-NT fibrosarcoma cell line. HT-1080-NT fibrosarcoma viability, CellTiter-Glo ATP luminescence, 48 h. Potency, µM (doses to about 46.1 µM), most hits filed as cytotoxic. 360,000 compounds, 1.6% hits;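 note: NT is the 2HG producing partner of a matched IDH1 knockdown line; nearly all actives have a fitted effect of over 55% in size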
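Compounds were tested in concentration-response format on HT-1080-NT cells for 48 hours at 37 degrees C. Cell viability came from CellTiter-Glo luminescence; curves were classified by r2, response magnitude and activity.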
KB-V1 cytotox – qHTS assay for MDR1-selective chemotherapeutics: Primary screen using the drug-selected MDR subline cells KB-V1; KB-V1 MDR cells viability, CellTiter-Glo, 72 h; 400,000 compounds, 3.4% hits; Potency, µM (series often up to 46.1 µM), most hits filed as cytotoxic; note: nearly all actives have a fitted effect of over 60% in size
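Following 72 h at 37 degrees C with compound, KB-V1 cell viability was read by CellTiter-Glo luminescence, medium being phenol-red-free DMEM plus 10% FBS; concentration-response parameters came from normalized, curve-fitted qHTS data.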
Of the large screens only hits and unclear results are named; the others gave an inactive call. Calls come from the whole dose curve; as a rule, active = well fitted curve in the direction sought with a large enough effect; inconclusive = small, poorly fitted or top-dose-only effect, or another doubt; inactive = no such curve, though single readings can be large; an effect the other way counts as inactive or inconclusive.

CCN1CCN(C(=O)c2cnn(-c3ccc(F)cc3)c2-n2cccc2)CC1	none (no result: DT40 TDP1 no CPT, TDP1 cell CPT, HT1080 IDH1KD tx, HT1080-NT tox)
COCCCn1cc(CN2CC(N3CCN(C4CCN(C)CC4)CC3)CS2(=O)=O)nn1 (stereo not drawn)	none
COC(=O)c1ccc(C23CC4(C2)[C@H](CN(Cc2ccc(C(F)(F)F)cc2)[C@@H]4c2ccccc2)C3c2ccc(Cl)nc2)cc1 (stereo partly drawn)	DT40 TDP1 no CPT 10µM, TDP1 cell CPT 9.2µM
CN(C)CCNc1ncnc2sc(-c3ccccc3)cc12	DT40 TDP1 no CPT 18.4µM, TDP1 cell CPT inconclusive, HT1080 IDH1KD tx inconclusive, HT1080-NT tox inconclusive
Cc1ccc(Cn2c(C)c(C(=O)NCc3cccc(C(F)(F)F)c3)sc2=O)cc1	KB-V1 cytotox inconclusive
CNc1ncnc2sc(-c3ccccc3)cc12	KB-3-1 cytotox inconclusive, DT40 TDP1 no CPT inconclusive, TDP1 cell CPT 16.4µM, KB-V1 cytotox 9.2µM
Cc1ccc(S(=O)(=O)CC2CSc3nc4ccccc4n32)cc1 (stereo not drawn)	KB-3-1 cytotox 0.73µM, DT40 TDP1 no CPT 1.8µM, TDP1 cell CPT 1.8µM, HT1080 IDH1KD tx inconclusive, KB-V1 cytotox 0.52µM
O=C(O)/C(=C\c1cn(-c2ccccc2)nc1-c1cccnc1)NC(=O)c1ccccc1	none
CC(C)S(=O)(=O)N1CCCC(c2cc(C(=O)NCc3cccnc3)no2)C1 (stereo not drawn)	none
c1nc(NCc2ccc3c(c2)OCO3)c2cc(-c3ccoc3)ccc2n1	none (no result: DT40 TDP1 no CPT, TDP1 cell CPT, HT1080 IDH1KD tx, HT1080-NT tox)
O=C(Nc1ccccc1Cl)c1cc(C2CCCN(C(=O)c3cccs3)C2)on1 (stereo not drawn)	none
COc1ccc(-c2nc3cnc(N4CCOCC4)nc3n(C[C@H]3CCCO3)c2=O)cc1	none (no result: KB-3-1 cytotox, HT1080 IDH1KD tx, HT1080-NT tox, KB-V1 cytotox)
CCCN(CCC)S(=O)(=O)c1ccc(C(=O)Nc2nnc(COC)o2)cc1	DT40 TDP1 no CPT inconclusive, TDP1 cell CPT inconclusive, HT1080 IDH1KD tx inconclusive
CNC(=S)N1CCN(c2c(F)cc3c(=O)c(C(=O)O)cn(C4CC4)c3c2OC)CC1C (stereo not drawn)	DT40 TDP1 no CPT inconclusive, TDP1 cell CPT inconclusive
CC(C)[C@@H](COc1ccccc1)N1CCN(Cc2ccccc2)CCC1=O	DT40 TDP1 no CPT inconclusive, TDP1 cell CPT 11µM, KB-V1 cytotox inconclusive
O=C(Nc1cc(N2CCCCC2)ncn1)c1ccc(F)cc1	DT40 TDP1 no CPT inconclusive, TDP1 cell CPT inconclusive
CC(=O)c1cccc(N2C(=O)C3C4CCC(C4=C(C)C)C3C2=O)c1 (stereo not drawn)	DT40 TDP1 no CPT inconclusive, KB-V1 cytotox 18µM
COc1ccc(S(=O)(=O)N2CCCC(c3cc(C(=O)NCc4cccnc4)no3)C2)cc1 (stereo not drawn)	DT40 TDP1 no CPT inconclusive, TDP1 cell CPT 23.1µM, HT1080-NT tox inconclusive
COc1ccc(NC(=O)c2cn(-c3ccccc3)nc2-c2cc3ccccc3o2)cc1	DT40 TDP1 no CPT 20.6µM, TDP1 cell CPT 16.4µM
Cc1cc(OC(=O)c2ccco2)c(Sc2ccccc2[N+](=O)[O-])c(=O)o1	DT40 TDP1 no CPT 18.4µM, TDP1 cell CPT inconclusive
COc1ccc(OCc2nc3ccc(S(=O)(=O)Nc4ccccc4Cl)cc3[nH]2)cc1	DT40 TDP1 no CPT inconclusive, TDP1 cell CPT inconclusive, HT1080 IDH1KD tx inconclusive, KB-V1 cytotox inconclusive
CC(C)(C)c1cc(NC(=O)C2(C)CCN2C(=O)c2ccccc2CCc2ccccc2)no1 (stereo not drawn)	DT40 TDP1 no CPT 21µM, TDP1 cell CPT inconclusive
CCCNC(=O)C(=O)NCC(c1ccc2c(c1)OCO2)N1CCN(c2ccc(F)cc2)CC1 (stereo not drawn)	DT40 TDP1 no CPT inconclusive, TDP1 cell CPT inconclusive
CCN1CCN(Cc2c(O)ccc3c2O/C(=C\C=C\c2ccccc2OC)C3=O)CC1	DT40 TDP1 no CPT 18µM, TDP1 cell CPT inconclusive, HT1080 IDH1KD tx inconclusive, HT1080-NT tox inconclusive

From PubChem
